Data taken from PubChem BioAssay (NCATS).
Activity calls are given as the source filed them. Calls come from the whole dose curve.

The molecules below were run against Glucocorticoid receptor (Homo sapiens) (UniProt P04150) (assay: GR-EFC Redistribution (AID 451)). Conditions: CHO-K1 GR-EFC translocation, beta-gal luminescence, 2 h.
From the text: NIH Molecular Libraries Screening Centers Network [MLSCN]
NIH Chemical Genomics Center [NCGC]
The glucocorticoid receptor (GR) is a cytoplasmic receptor that belongs to the nuclear receptor family of ligand-dependent transcription factors. Upon glucocorticoid binding to its receptor, the glucocorticoid-GR complex translocates into the nucleus, where it binds as a dimer to specific DNA sequences (glucocorticoid response elements), enhancing or suppressing transcription of a wide variety of glucocorticoid-responsive genes. In addition to their important roles in normal physiology and metabolism, glucocorticoids are administered exogenously as treatments for a wide variety of allergic, autoimmune, and neoplastic conditions. Identification of compounds that modulate aspects of GR signalling would be useful in dissecting glucocorticoid response pathways as well as developing GR modulators with more targeted clinical effects.
Traditionally, GR modulators have been identified using receptor binding or direct transactivation assays. However, assays for glucocorticoid-dependent nuclear translocation can also be used to screen for compounds affecting GR signaling.
Immunocytochemical staining has been used to assay for GR translocation, but is not suitable for high throughout screening due to the multiple reagent addition and wash steps required. Recently, a novel cell-based GR assay in Enzyme Fragment Complementation (EFC) format was developed by DiscoveRx (Fremont, CA). The assay uses EFC of b-galactosidase (b-gal) as an indicator of GR-translocation in engineered CHO-K1 biosensor cells. The enzyme acceptor (EA) fragment of b-gal resides in the nucleus , as designed through the use of a proprietary set of sequence additions and modifications. The small peptide enzyme donor (ED) fragment of b-gal is fused directly to the C-terminus of GR, and is localized in the cytoplasm is the absence of receptor signaling. Upon binding to a GR ligand, the complex translocates to the nucleus, where intact enzyme activity is restored by complementation and b-gal activity is detected. We optimized this GR-EFC assay in homogenous 1536-well plate assay format for high throughput screening.
NCGC Assay Protocol Summary:
CHO-K1 cells stably expressing NLS-enzyme acceptor fragment (EA) of b-gal and GR-enzyme donor (ED) fragment of b-gal were maintained in F12 medium (Invitrogen, Carlsbad, CA) at 37 Celsius degrees under a humidified atmosphere containing 5% CO2 and 95% air. The medium contained 10% FBS, 2 mM L-glutamine, 50 U/ml penicillin 50 ug/ml streptomycin, and 250 ug/ml hygromycin and 500 ug/ml G418 (Invitrogen).
GR-translocation was measured beta-gal enzyme activity using the PathHunter Detection Kit containing cell membrane permeablizing reagent and beta-gal substrate (DiscoveRx, Fremont, CA). All compounds were screened as titrations from 0.6 nM to 46 uM final concentration. The assay was performed in 1536-well format as follows:
5 uL cell suspension (1,000 cells)/well
Incubation at 37 Celsius degrees for two hours
1.25 uL 1X detection buffer from the kit supplied by DiscoveRx
Incubation at room temperature for one hour
Read plate in luminescence mode in ViewLux plate reader (PerkinElmer)
Keywords: NIH Roadmap, MLSCN, MLI, MLSMR, GR-EFC, GREFC, qHTS, NCGC
Potency is the fitted concentration of half-maximal effect.

Glucocorticoid receptor (Homo sapiens), sequence (P04150 whole entry, looked up): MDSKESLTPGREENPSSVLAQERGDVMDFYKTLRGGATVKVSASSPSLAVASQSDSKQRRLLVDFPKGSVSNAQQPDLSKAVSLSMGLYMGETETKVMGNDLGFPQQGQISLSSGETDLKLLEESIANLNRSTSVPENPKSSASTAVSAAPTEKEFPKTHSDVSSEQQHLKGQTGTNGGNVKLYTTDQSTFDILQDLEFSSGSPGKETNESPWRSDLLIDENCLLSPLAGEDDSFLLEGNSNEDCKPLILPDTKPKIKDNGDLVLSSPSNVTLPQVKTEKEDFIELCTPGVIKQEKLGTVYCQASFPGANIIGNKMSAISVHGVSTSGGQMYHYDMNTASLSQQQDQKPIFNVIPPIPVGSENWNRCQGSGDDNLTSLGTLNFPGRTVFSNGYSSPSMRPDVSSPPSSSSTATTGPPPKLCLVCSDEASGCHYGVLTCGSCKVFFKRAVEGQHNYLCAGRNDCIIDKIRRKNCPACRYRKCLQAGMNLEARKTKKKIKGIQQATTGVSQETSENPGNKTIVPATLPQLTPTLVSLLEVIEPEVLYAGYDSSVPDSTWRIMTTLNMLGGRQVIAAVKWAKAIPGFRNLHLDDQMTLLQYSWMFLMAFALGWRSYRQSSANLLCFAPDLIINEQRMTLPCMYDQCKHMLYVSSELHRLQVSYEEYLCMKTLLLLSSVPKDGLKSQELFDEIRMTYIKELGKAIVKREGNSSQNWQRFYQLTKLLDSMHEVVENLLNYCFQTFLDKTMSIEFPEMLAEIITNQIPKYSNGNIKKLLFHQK

Row | SMILES | Potency
1 | COc1ccc(C(=O)N2CCC3(CC2)CN(C(=O)NC(C)C)C3)cc1 | > 46 µM (inactive)
2 | O=C(c1cccc(F)c1)N1CCC[C@@]2(CCN(c3ccncc3)C2)C1 | > 46 µM (inactive)
3 | O=C(Nc1ccccc1)N1CCCC2(CCN(C(=O)c3ccco3)CC2)C1 | > 46 µM (inactive)
4 | CN(C)Cc1ccccc1-c1cncnc1Nc1ccncc1 | > 46 µM (inactive)
5 | COc1cccc(-c2cncnc2NC2CCNCC2)c1 | > 46 µM (inactive)
6 | CC(=O)N1CCC[C@@]2(CCN(c3ncccn3)C2)C1 | > 46 µM (inactive)
7 | N#Cc1cccc(NC(=O)N2CC[C@@]3(CCCNC3)C2)c1 | > 46 µM (inactive)
8 | CCNc1ncc2nc(C)c(=O)n(Cc3ccc(F)cc3)c2n1 | > 46 µM (inactive)
9 | O=C(c1csnn1)N1CCC[C@@]2(CCN(c3ccccn3)C2)C1 | > 46 µM (inactive)
10 | COc1ccc(-n2c(=O)cnc3cnc(OC)nc32)cc1 | > 46 µM (inactive)
11 | Cn1c(=O)c(-c2cccc(C#N)c2)nc2cnc(Oc3ccccc3)nc21 | > 46 µM (inactive)
12 | O=c1c(-c2ccccc2)nc2cnc(Nc3ccccc3)nc2n1Cc1cccs1 | > 46 µM (inactive)
13 | COCC(=O)N1CCC2(CC1)CN(C(=O)Nc1cccc(F)c1)C2 | > 46 µM (inactive)
14 | COc1cccc(-c2ccc3ncnc(NCc4cccnc4)c3c2)c1 | > 46 µM (inactive)
15 | COc1ccccc1-c1cc(NCc2cccc(C)c2)ncn1 | > 46 µM (inactive)
16 | CN(Cc1ccco1)c1cc(-c2ccccc2Cl)ncn1 | > 46 µM (inactive)
17 | Cc1nc2cnc(N3CCOCC3)nc2n(CCC#N)c1=O | > 46 µM (inactive)
18 | COc1ccc(-n2c(=O)c(-c3cn(C)c4ccccc34)nc3cnc(OC)nc32)cc1 | > 46 µM (inactive)
19 | CN(C)c1ncc2nc(-c3cc(F)cc(F)c3)c(=O)n(C3CC3)c2n1 | > 46 µM (inactive)
20 | COc1ccc(Oc2ncc3nc(-c4ccc(OC)cc4)c(=O)n(C4CC4)c3n2)cc1 | > 46 µM (inactive)

Row | SMILES | Potency
21 | COc1ccc(CNc2ncnc3ccc(-c4ccccc4OC)cc23)c(OC)c1 | > 46 µM (inactive)
22 | COCCn1c(=O)cnc2cnc(Nc3cccc(OC)c3)nc21 | > 46 µM (inactive)
23 | COCCn1c(=O)c(-c2cn(C)c3ccccc23)nc2cnc(Oc3cccc(Cl)c3)nc21 | > 46 µM (inactive)
24 | O=C(Nc1cccc(F)c1)N1CC[C@@]2(CCCN(C(=O)c3cccc(F)c3)C2)C1 | > 46 µM (inactive)
25 | Cc1noc(C)c1-c1cc(N(C)C)ncn1 | > 46 µM (inactive)
26 | COc1cccc(Cn2c(=O)c(C)nc3cnc(OC)nc32)c1 | > 46 µM (inactive)
27 | COc1cccc(-c2cncnc2N(C)Cc2ccco2)c1 | > 46 µM (inactive)
28 | COc1ccc(-c2nc3cnc(N4CCNCC4)nc3n(-c3ccccc3)c2=O)cc1 | > 46 µM (inactive)
29 | CN(C)Cc1ccccc1-c1nc(NCc2ccccc2)c2ccccc2n1 | > 46 µM (inactive)
30 | Cc1noc(C)c1-c1cncnc1NCCN1CCOCC1 | > 46 µM (inactive)
31 | COc1ccc(Oc2ncc3nc(C)c(=O)n(Cc4cccc(OC)c4)c3n2)cc1 | > 46 µM (inactive)
32 | c1ccc2c(N3CCNCC3)nc(-c3ccc4c(c3)OCO4)nc2c1 | > 46 µM (inactive)
33 | O=c1c(-c2cccs2)nc2cnc(N3CCNCC3)nc2n1-c1ccccc1 | > 46 µM (inactive)
34 | CC(=O)NCCNc1cc(-c2ccccc2C(F)(F)F)ncn1 | > 46 µM (inactive)
35 | O=C(Nc1ccccc1)N1CCC2(CC1)CCN(C(=O)c1ccncc1)CC2 | > 46 µM (inactive)
36 | O=C(c1cc(C(F)(F)F)cc(C(F)(F)F)c1)N1CCC2(CCCN(Cc3nccs3)C2)CC1 | > 46 µM (inactive)
37 | COc1cccc(Nc2ncc3nc(CCc4ccccc4)c(=O)n(C)c3n2)c1 | > 46 µM (inactive)
38 | COc1cccc(-c2cncnc2-n2ccnc2)c1 | > 46 µM (inactive)
39 | O=C(c1cnccn1)N1CCC[C@@]2(CCN(c3ccccc3)C2)C1 | > 46 µM (inactive)
40 | Clc1ccccc1-c1cncnc1NCc1cccs1 | > 46 µM (inactive)
